# Data as given in PubChem BioAssay.
# “And” between values parts separate entries of the source, which are not always exact repeats. Equal entries are not always repeated. The source made the active and inactive calls.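 Rule for the calls, unless noted: active = at least 20% inhibition of 6-phosphogluconate dehydrogenase activity; inactive = the rest.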
# Legend:
# [1] = compounds altering viability of human ES cells (AID 493140; call rule not given here;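 note: cells exposed to compounds for four days before counting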); conditions: human embryonic stem cell survival screen; stronger effect = higher value
# [2] = stimulators of insulin release from INS-1E, primary screen, cell-based, 5 mM glucose, NPC library (AID 1117329;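 active = compound raises insulin release from rat beta cells at 5 mM glucose, no numeric limit stated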); conditions: rat INS-1E insulin secretion, at 10 µM, stronger effect = higher value
# [3] = growth inhibition of GSK3B-pretreated HCT116 cells – cell-based, CellTiter-Glo, 0.2 to 20 µM (AID 1117336;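 active = compounds lowering colon cancer cell viability after pretreatment blocking the GSK3B kinase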); conditions: HCT116 viability after GSK3B inhibitor, at 20 µM, stronger effect = higher value
# [4] = inhibition of endothelial tube formation, primary screen, imaging, VEGF stimulated, CD31 staining, tube area, NPC library (AID 1117340;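 active = compound that reduces growth-factor-driven endothelial tube area in a mixed cell culture, no cutoff stated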); conditions: VEGF-stimulated ADSC/ECFC co-culture, at 10 µM, stronger effect = higher value
# [5] = GLP1 release stimulators, primary, NCI-H716, NPC library (AID 1117341;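 active = compound raises GLP1 secretion from the human gut endocrine cells, with no numeric limit stated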); conditions: NCI-H716 cells, at 10 µM, stronger effect = higher value
# [6] = HCT116 colon cancer cell growth inhibition, primary screen, CellTiter-Glo luminescence, NPC library (AID 1117342;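 active = compounds that lower survival of HCT116 colon cancer cells in the luminescence readout, no numeric limit stated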); conditions: at 20 µM (top of the series)
# [7] = reduced SW480 viability measured with CellTiter-Glo, NPC library, primary (AID 1117343;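 active = compounds that lower viability of the colon cancer cells in the luminescence readout, with no numeric limit stated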); conditions: CellTiter-Glo luminescence; at 20 µM (top of the series) unless noted
# [8] = NPC library primary testing for decreased DLD-1 cell viability via CellTiter-Glo (AID 1117346;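 active = compounds that lower survival of DLD-1 colon cancer cells in the luminescence readout, no cutoff given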); conditions: DLD-1 viability, CellTiter-Glo luminescence; at 20 µM (top of the series)
# [9] = modulation of C. elegans fzo-1 (AID 1259413; call rule not given here;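 note: fzo-1 mutant C. elegans worms in liquid wells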); conditions: C. elegans fzo-1 modulator screen, mean read-out; stronger effect = higher value
# [10] = EMT-state selective cytotoxicity in co-culture – imaging, PC-3E GFP, TEM4-18 mCherry, primary screen (AID 1345086;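 active = compounds killing one labelled cell type while sparing the other, by normalised counts and ratio limits, not self-fluorescent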;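 for all read-outs here: cells exposed to compound for 72 h before imaging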;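 for red/green cell ratio (normalised): normalised mesenchymal count divided by normalised epithelial count so high means epithelial killing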); conditions: PC-3E GFP / TEM4-18 mCherry co-culture, imaging cell counts, at 1 µM; for red/green cell ratio (normalised): actives lie on both sides, counts scaled to control wells, 1 = unselective
# [11] = blockers of cellular phospholipid synthesis – cell-based, LOPAC library, screen 4, primary screen (AID 1347384; call rule not given here); conditions: animal cells, phospholipid biosynthesis inhibition screen; at 10 µM
# [12] = MELAS cybrid and Rieske KO viability enhancers – cell-based, MELAS cybrids, Rieske KO mouse fibroblasts, CellTiter-Glo, primary screen (AID 1508586;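 active = mean z-score across replicates of 1.96 or higher in either the MELAS or the Rieske mutant cell line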;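 note: z relative to plate mean and SD of compound and empty wells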); conditions: low glucose
# [13] = target: NAD(+) hydrolase SARM1 (Homo sapiens) (UniProt Q6SZW1); test: blocking NAD cleavage by SARM1 SAM-TIR – cell lysate, NAD-Glo luminescence (AID 1508614;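 active = compound whose remaining NAD level is above about 45 nM, limit read from the data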;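 note: higher remaining NAD means stronger inhibition of SARM1 NADase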); conditions: SAM-TIR HEK293T lysate NADase, at 1 µM, stronger effect = higher value
# Chain of NAD(+) hydrolase SARM1 (Homo sapiens) (Q6SZW1 whole entry, looked up, the tested form may be a part): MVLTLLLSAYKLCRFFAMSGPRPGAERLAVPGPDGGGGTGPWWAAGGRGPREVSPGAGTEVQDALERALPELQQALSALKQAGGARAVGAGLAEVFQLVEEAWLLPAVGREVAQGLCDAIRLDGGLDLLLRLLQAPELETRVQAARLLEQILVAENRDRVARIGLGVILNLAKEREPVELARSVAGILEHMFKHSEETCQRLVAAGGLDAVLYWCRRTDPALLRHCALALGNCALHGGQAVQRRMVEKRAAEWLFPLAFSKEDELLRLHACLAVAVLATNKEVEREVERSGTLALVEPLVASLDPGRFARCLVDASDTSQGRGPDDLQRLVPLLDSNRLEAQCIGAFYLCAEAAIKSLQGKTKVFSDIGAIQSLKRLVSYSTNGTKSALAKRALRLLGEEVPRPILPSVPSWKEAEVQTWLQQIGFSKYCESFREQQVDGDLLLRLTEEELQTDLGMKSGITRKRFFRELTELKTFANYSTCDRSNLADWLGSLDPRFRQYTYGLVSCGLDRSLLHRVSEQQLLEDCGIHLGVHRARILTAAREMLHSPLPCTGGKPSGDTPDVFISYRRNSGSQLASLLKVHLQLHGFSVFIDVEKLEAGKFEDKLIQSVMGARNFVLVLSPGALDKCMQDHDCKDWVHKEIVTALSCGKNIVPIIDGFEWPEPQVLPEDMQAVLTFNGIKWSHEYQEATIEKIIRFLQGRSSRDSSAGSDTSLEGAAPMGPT
# [14] = target: Mitogen-activated protein kinase 7 (Homo sapiens) (UniProt Q13164); test: Gal4-ERK5 driven luciferase induction – cell-based, HTS, primary screen (AID 1508626;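 active = luciferase signal above three times the same-plate solvent-only control wells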;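 note: luciferase driven by Gal4-ERK5 fusion binding five Gal4 sites before minimal TATA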); conditions: HeLa Gal4-ERK5 transactivation, 18 h, at 5 µM, stronger effect = higher value
# Chain of Mitogen-activated protein kinase 7 (Homo sapiens) (Q13164 whole entry, looked up, the tested form may be a part): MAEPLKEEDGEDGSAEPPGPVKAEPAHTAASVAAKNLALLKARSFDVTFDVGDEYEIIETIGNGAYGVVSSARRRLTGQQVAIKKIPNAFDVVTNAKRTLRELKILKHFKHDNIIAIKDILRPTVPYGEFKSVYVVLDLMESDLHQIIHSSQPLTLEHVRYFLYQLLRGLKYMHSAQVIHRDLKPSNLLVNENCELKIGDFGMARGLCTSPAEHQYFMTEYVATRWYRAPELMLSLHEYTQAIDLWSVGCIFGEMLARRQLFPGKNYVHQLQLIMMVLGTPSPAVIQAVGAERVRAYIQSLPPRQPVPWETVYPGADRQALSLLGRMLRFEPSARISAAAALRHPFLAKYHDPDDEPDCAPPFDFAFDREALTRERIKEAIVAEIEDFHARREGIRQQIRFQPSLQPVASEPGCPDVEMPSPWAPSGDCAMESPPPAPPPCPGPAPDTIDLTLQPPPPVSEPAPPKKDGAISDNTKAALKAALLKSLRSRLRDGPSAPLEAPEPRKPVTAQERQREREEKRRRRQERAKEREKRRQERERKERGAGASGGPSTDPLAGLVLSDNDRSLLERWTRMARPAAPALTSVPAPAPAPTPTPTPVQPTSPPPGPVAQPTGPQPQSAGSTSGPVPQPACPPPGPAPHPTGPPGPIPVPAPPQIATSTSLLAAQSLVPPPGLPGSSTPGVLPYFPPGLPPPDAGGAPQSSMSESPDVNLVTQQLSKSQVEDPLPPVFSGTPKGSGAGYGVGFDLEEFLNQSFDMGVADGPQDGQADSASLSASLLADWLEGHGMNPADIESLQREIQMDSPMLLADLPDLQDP
# [15] = target: 6-phosphogluconate dehydrogenase, decarboxylating (Homo sapiens) (UniProt P52209); test: inhibition of human phosphogluconate dehydrogenase – biochemical, recombinant enzyme, NADPH absorbance, primary screen (AID 1159550); conditions: recombinant 6PGD, NADPH absorbance 341 nm; at 10 µM; stronger effect = higher value
# Chain of 6-phosphogluconate dehydrogenase, decarboxylating (Homo sapiens) (P52209 whole entry, looked up): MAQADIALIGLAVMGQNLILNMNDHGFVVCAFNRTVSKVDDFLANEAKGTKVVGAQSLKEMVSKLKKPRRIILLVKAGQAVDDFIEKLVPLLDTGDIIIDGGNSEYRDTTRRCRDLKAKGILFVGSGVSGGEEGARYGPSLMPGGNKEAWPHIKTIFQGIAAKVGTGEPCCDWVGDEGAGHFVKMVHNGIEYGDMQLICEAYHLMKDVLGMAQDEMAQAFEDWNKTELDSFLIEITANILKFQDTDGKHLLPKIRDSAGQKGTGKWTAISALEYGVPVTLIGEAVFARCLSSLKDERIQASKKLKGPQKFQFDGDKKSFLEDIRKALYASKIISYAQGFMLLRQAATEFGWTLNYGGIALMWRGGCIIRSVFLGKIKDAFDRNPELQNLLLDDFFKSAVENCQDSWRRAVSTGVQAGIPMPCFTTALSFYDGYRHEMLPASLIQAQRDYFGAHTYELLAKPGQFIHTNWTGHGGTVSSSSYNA
# [16] = viability loss with induced miR-34 in A549 – imaging, A549 dox-inducible miR-34, nuclei and caspase counts, primary screen (AID 1347080;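 active = compounds whose cell count with miR-34 switched on is under 0.7 times the count with it off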); conditions: A549 miR-34 inducible, Hoechst nuclei count, 48 h
# [17] = galactose survival enhancers in mitochondrial complex I cybrids – cell-based, galactose medium, ATP luminescence, primary screen (AID 1645843;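 active = z-score of at least 1.8 in each of two replicates, scored against plate mean and spread of sample wells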;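 note: positive z means more ATP and so rescue of galactose-driven cybrid death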); conditions: complex I mutant cybrid cells, 72 h, stronger effect = higher value
# [18] = P. berghei load reduction in hepatocytes – cell-based, HepG2, luciferase luminescence, HepG2 viability, primary screen (AID 624349; in the data active = parasite load remaining mostly below about 12%, no sharp cut-off; inactive = mostly above about 10%;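 note: 100% = mean of DMSO negative control wells on the same plate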); conditions: P. berghei liver stage in HepG2, luciferase luminescence, concentration not given here; parasite load remaining: stronger effect = lower value; viability: measured here: HepG2 viability without parasites
# [19] = measured here: epithelial PC-3E GFP cell survival
# [20] = measured here: mesenchymal TEM4-18 mCherry cell survival
# [21] = MELAS cybrid survival, CellTiter-Glo 48 h, stronger effect = higher value
# [22] = Rieske KO mouse fibroblast survival, CellTiter-Glo 72 h
# [23] = measured here: total cells without miR-34 induction
smiles,measurement,setting,value
O=C(O)COCCN1CCN(C(c2ccccc2)c2ccc(Cl)cc2)CC1 (centres undefined),survival,[1],20 (inactive)
same,insulin secretion stimulation,[2],4.3% (inactive)
same,viability decrease,[3],-8.4% (inactive)
same,tube area decrease,[4],2.5% (inactive)
same,GLP1 secretion stimulation,[5],1.4% (inactive)
same,inhibition of viability,[6],11.2% (inactive)
same,viability decrease (inhibition),[7],-6.6% (inactive)
same,viability decrease (inhibition),[8],8.8% (inactive)
same,mean signal,[9],254 (inactive)
same,red/green cell ratio (normalised),[10],0.83 (inactive)
same,normalised cell number,[10]; [19],1.06
same,normalised cell number,[10]; [20],0.88
same,outcome,[11],inactive
same,z-score,[12]; [21],-0.429 (inactive) and 0.214 (inactive)
same,z-score,[12]; [22],0.813 and 0.142
same,remaining NAD,[13],10 nM (inactive)
same,luciferase signal,[14],76 AU (inactive)
C=C(C)/C=C1/C=CC(=O)C(C)=C1,inhibition,[15],-4.6% (inactive)
C[N+]1(C)CCC(OC(=O)C(O)(c2ccccc2)C2CCCC2)C1 (centres undefined),survival,[1],3.83 (inactive)
same,insulin secretion stimulation,[2],1.8% (inactive)
same,viability decrease,[3],-4% (inactive)
same,tube area decrease,[4],-0.8% (inactive)
same,GLP1 secretion stimulation,[5],-0.5% (inactive)
same,inhibition of viability,[6],11.3% (inactive)
same,viability decrease (inhibition),[7],-15.2% (inactive)
same,viability decrease (inhibition),[8],2% (inactive)
same,mean signal,[9],254 (inactive)
same,red/green cell ratio (normalised),[10],0.8 (inactive)
same,normalised cell number,[10]; [19],1.28
same,normalised cell number,[10]; [20],1.02
same,cell count,[16]; [23],11400 and 10400 and 13800
same,z-score,[12]; [21],0.599 (inactive)
same,z-score,[12]; [22],0.684
same,remaining NAD,[13],10 nM (inactive)
same,z-score,[17],0.385 (inactive) and 0.61 (inactive)
Nc1ccccn1,inhibition,[15],-0.139% (inactive)
Cc1ccc(/C(=C\CN2CCCC2)c2ccccn2)cc1,survival,[1],11.5 (inactive)
same,insulin secretion stimulation,[2],24% (active)
same,viability decrease,[3],-2.3% (inactive)
same,tube area decrease,[4],-2.9% (inactive)
same,GLP1 secretion stimulation,[5],-2.1% (inactive)
same,inhibition of viability,[6],-50.9% (inactive)
same,viability decrease (inhibition),[7],6.5% (active)
same,viability decrease (inhibition),[8],-45.1% (inactive)
same,inhibition,[15],2.89% (inactive)
same,red/green cell ratio (normalised),[10],1.28 (inactive)
same,normalised cell number,[10]; [19],0.94
same,normalised cell number,[10]; [20],1.2
same,outcome,[11],inactive
same,z-score,[12]; [21],0.293 (inactive) and -0.295 (inactive)
same,z-score,[12]; [22],0.187 and -0.783
same,remaining NAD,[13],10 nM (inactive)
same,luciferase signal,[14],152 AU (inactive)
same,z-score,[17],-0.245 (inactive) and -0.1 (inactive) and 0.365 (inactive)
CC1(C)[C@H](C(=O)O)N2C(=O)C[C@H]2S1(=O)=O,parasite load remaining,[18],25.7% (inactive)
same,viability,[18],74%
same,insulin secretion stimulation,[2],-1.5% (inactive)
same,viability decrease,[3],0.3% (inactive)
same,tube area decrease,[4],-3.3% (inactive)
same,GLP1 secretion stimulation,[5],-0.3% (inactive)
same,inhibition of viability,[6],-13.6% (inactive)
same,viability decrease (inhibition),[7],6.5% (inactive)
same,viability decrease (inhibition),[8],3.8% (inactive)
same,fold change,"[16]; stronger effect = lower value, cell number ratio, induced over uninduced",0.988 (inactive) and 0.885 (inactive) and 0.887 (inactive)
same,fold change,[16]; measured here: relative caspase fold change +Dox/-Dox,0.598 and 0.786 and 1.47
same,cell count,"[16]; measured here: total cells with miR-34 induction, stronger effect = lower value",7470 and 7970 and 9900
same,cell count,[16]; [23],7550 and 9000 and 11200
same,remaining NAD,[13],10 nM (inactive)
same,z-score,[17],0.33 (inactive)
CC(=O)OCC(=O)[C@@]1(O)CC[C@H]2[C@@H]3CC[C@@H]4C[C@H](O)CC[C@]4(C)[C@H]3C(=O)C[C@@]21C,inhibition,[15],-7.21% (inactive)
O=C(Oc1cc([C@H]2Oc3cc(O)cc(O)c3C[C@H]2O)cc2c([C@H]3Oc4cc(O)cc(O)c4C[C@H]3O)cc(O)c(OC(=O)c3cc(O)c(O)c(O)c3)c2c1=O)c1cc(O)c(O)c(O)c1,inhibition,[15],-0.352% (inactive)
CC1(C)S[C@H]2[C@@H](NC(=O)[C@H](NC(=O)N3CCNC3=O)c3ccccc3)C(=O)N2[C@@H]1C(=O)O,inhibition,[15],10.5% (inactive)
COc1cc(O)c2c(=O)cc(-c3ccc(O)cc3)oc2c1,inhibition,[15],6.18% (inactive)
CC(C)c1c(O)ccc2c1CCC1C(C)(CO)CCCC21C (centres undefined),inhibition,[15],-0.0186% (inactive)
